This is part of a sample that, as a whole, favours compounds with a hit. Of some 83,000 tested, about 20% had one in any assay.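 Method: cells in 96-well plates; compound added at one concentration; 48 h incubation; percent growth measured; values under 10 scored active.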 Values without a mark were called inactive. Calls of active or inactive are those of the source.
How the values were obtained:
Test in all cases: NCI-60 one-dose screen, 48 h (100 = growth as untreated, 0 = no growth, -100 = all killed)
Conditions in all cases: 10 µM unless noted
NCI-H23 lung = tested on: NCI-H23 lung
NCI-H226 lung = tested on: NCI-H226 lung
NCI-H322M lung = tested on: NCI-H322M lung
HOP-62 NSCLC = tested on: HOP-62 NSCLC
NCI-H460 lung = tested on: NCI-H460 lung
HOP-92 NSCLC = tested on: HOP-92 NSCLC
NCI-H522 lung = tested on: NCI-H522 lung
A549/ATCC NSCLC = tested on: A549/ATCC NSCLC
786-0 renal = tested on: 786-0 renal
COLO 205 colon = tested on: COLO 205 colon
DU-145 prostate = tested on: DU-145 prostate
MALME-3M melanoma = tested on: MALME-3M melanoma
MDA-MB-231 breast = tested on: MDA-MB-231 breast
RXF 393 renal = tested on: RXF 393 renal
SF-268 CNS = tested on: SF-268 CNS
SF-295 CNS = tested on: SF-295 CNS
SF-539 CNS = tested on: SF-539 CNS
UACC-257 melanoma = tested on: UACC-257 melanoma
M14 melanoma = tested on: M14 melanoma

SMILES | growth (NCI-H23 lung) | growth (NCI-H226 lung) | growth (NCI-H322M lung) [%] | growth (HOP-62 NSCLC) | growth (NCI-H460 lung) | growth (HOP-92 NSCLC) | growth (NCI-H522 lung) | growth (A549/ATCC NSCLC) | growth (786-0 renal) | growth (COLO 205 colon) | growth (DU-145 prostate) | growth (MALME-3M melanoma) | growth (MDA-MB-231 breast) | growth (RXF 393 renal) | growth (SF-268 CNS) | growth (SF-295 CNS) | growth (SF-539 CNS) | growth (UACC-257 melanoma) | growth (M14 melanoma)
C=C1C(=O)O[C@H]2[C@H]1CC/C(CNS(=O)(=O)c1cccc3ccccc13)=C\CC[C@@]1(C)O[C@@H]21 | 57.9% | 57.8% | 91.2 | 94.9% | 73.8% | 12.1% | -63.9% (active) | 83.5% | 26.1% | 8.89% (active) | 25.5% | -18.4% (active) | 43.6% | -14.9% (active) | 58% | 82.2% | 49.2% | 70.4% | 31.7%
Nc1c(S(=O)(=O)O)cc2c3c(cccc13)C(=O)OC2=O | 94.9% | 105% | 107 | 93.9% | 105% | 90.7% | 104% | 116% | 102% | 111% | 140% | 112% | 103% | 131% | 109% | 117% | 100% | 78.8% | 102%
COc1ccc(/C=C/c2nc(Nc3cccc(NC(C)=O)c3)c3ccccc3n2)cc1 | 87.6% | 82.3% | 45.5 | 82.1% | 84.3% | 69.4% | 75.9% | 55.4% | 88.9% | 105% | 88.7% | 102% | 85.3% | 104% | 92.1% | 83.1% | 98.5% | 95.6% | 72.9%
Cc1cc2c(c(C)c1Cl)C(=O)/C(=C/c1ccc(O)c(O)c1)O2 | 94.6% | 92.9% | 104 | 90.5% | 99.9% | 90.2% | 87.3% | 97.8% | 107% | 114% | 109% | 111% | 91.3% | 113% | 108% | 103% | 100% | 97.7% | 95.2%
COc1ccc(/C=C/C(=O)Nc2cc(/C=C\c3cc(OC)c(OC)c(OC)c3)cc(OC)c2OC)cc1OC | 0.824% (active) | 37.6% | 42.3 | 33.9% | 17.5% | 46.2% | -21.3% (active) | 40% | 23% | 11.2% | 53.2% | 32.8% | 52% | -5.89% (active) | 31.5% | 4.33% (active) | 28.6% | 50.7% | 5.78% (active)
CCN(c1ccccc1)S(=O)(=O)c1cc([N+](=O)[O-])ccc1Cl | 80.2% | 36.4% | 73.3 | 105% | 106% | 49.9% | 23.7% | 102% | 97.4% | 129% | 94% | 67.6% | 56.3% | 40.7% | 77.4% | 110% | 36.2% | 64.6% | 70.9%
CC(C)(C)[Si](C)(C)OC1[C@@H](O[Si](C)(C)C(C)(C)C)[C@@H](CNC(=O)NC(=O)CCl)O[C@H]1n1cnc2c(NC(=O)Nc3ccccc3)ncnc21 (some centres undefined) | -93.3% (active) | -93.8% (active) | 120 | -95.5% (active) | 11.9% | -74% (active) | -61.9% (active) | 1.49% (active) | -93.8% (active) | -18.3% (active) | -2.39% (active) | -70.2% (active) | -72.7% (active) | -93.1% (active) | -77.4% (active) | -71.2% (active) | -86.2% (active) | 14.1% | -56% (active)
CCCN1[C@@H]2CC[C@H]1/C(=C\c1ccc(OC)c(OC)c1)C(=O)/C2=C/c1ccc(OC)c(OC)c1 | 23.8% | 67.3% | 46.7 | 68.2% | 39.6% | 39.8% | 47.8% | 49.3% | 63.8% | 51.4% | 59.7% | 83.9% | 56.3% | 58.3% | 59.2% | 30.9% | 59.4% | 42.1% | 43.1%
NS(=O)(=O)c1ccc(CCN2C(=O)C3C(C2=O)C2(Cl)C(Cl)=C(Cl)C3(Cl)C2(Cl)Cl)cc1 (centres undefined) | 92.9% | 101% | 104 | 104% | 104% | 47.6% | 91% | 101% | 95.3% | 108% | 96.5% | 90.5% | 92.9% | 109% | 102% | 94% | 92.5% | 110% | 94.5%
COC(=O)c1ccc2c(c1)[n+](=O)c(C(C)=O)c(C(F)(F)F)n2[O-] | -62.2% (active) | -17.1% (active) | 66.2 | -9.08% (active) | -88.8% (active) | -57% (active) | -80.7% (active) | 28.6% | -40.5% (active) | -100% (active) | 1.28% (active) | -26.4% (active) | -4.69% (active) | -20.1% (active) | -24.8% (active) | -45.7% (active) | -45.8% (active) | -30.3% (active) | -23.5% (active)
Cn1cc(-c2csc(-c3c[nH]c4ccccc34)n2)c2ccnc(Cl)c21 | 86.9% | 60.5% | 88.9 | 119% | 74.2% | 64% | 52.5% | 59% | 59.1% | 46.7% | 47.2% | 139% | 70.1% | 43.5% | 102% | 93.2% | 56.2% | 32.2% | 43.3%
Cc1nn(-c2ccccc2)c(Cl)c1/C=C/C(=O)c1ccc(F)cc1 | 94.6% | 85.8% | 91.2 | 89.5% | 98% | 88.1% | 69.4% | 83.8% | 12.6% | 105% | 104% | 93.2% | 97.9% | 80.8% | 96.8% | 91.2% | 89.9% | 88.9% | 80.6%
Cn1c(-c2c(N)n(CCCN3CCOCC3)c3nc(C#N)c(C#N)nc23)nc2ccccc21 | 93.2% | 89.7% | 78.1 | 76.4% | 106% | -6.11% (active) | 77.4% | 86.8% | 23.3% | 70% | 75.3% | 48.4% | 43.4% | 51.2% | 76.2% | 110% | 19.3% | 67.8% | 74.2%
CC(C)c1ccc(Nc2ccc3c(OCCCN4CCN(C)CC4)cccc3n2)cc1 | 70.8% | 83.9% | 82.6 | 64.1% | 52.1% | 56.5% | 83.2% | 51.5% | 46.5% | -65.1% (active) | 76.1% | 39.2% | 51.8% | 48.9% | 71.8% | 38.8% | 73.5% | 71.9% | -67.6% (active)
COc1cc(/C=C\c2cc(OC)c(OC)c(OC)c2)cc(NC(=O)/C=C/c2cc(OC)c(OC)c(OC)c2)c1OC | 27.8% | 66.6% | 66.8 | 63.7% | 55.7% | 45% | 23.3% | 60.8% | 51.6% | 38.2% | 78% | 48.7% | 51.3% | 28.7% | 72.6% | 32.6% | 56.4% | 68.4% | 37.9%
COc1cc(-c2cc(-c3ccc(N(C)C)cc3)nc(N3CCOCC3)c2C#N)cc(OC)c1OC | 60% | 19.9% | 35.8 | -36.8% (active) | 15.2% | 4.13% (active) | 0.156% (active) | 26.9% | -38.5% (active) | 19.9% | 52.4% | 31.1% | 25.2% | -43.2% (active) | 36% | -20.9% (active) | 47.3% | 24.3% | -61.5% (active)
